This is a sample that favours compounds with a hit; in the whole collection about 3.9% have one here.
HepG2 viability – HepG2 cytotoxicity, counter-screen for TGF-b inhibitors; HepG2 CAGA-GFP viability, ATP luminescence, 18 h; Potency, µM (doses to about 46.1 µM), actives largely listed as cytotoxic; hit rate 0.76% among 410,000
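HepG2 CAGA-GFP cells (1000/well, DMEM with 1% FBS) received compound, then TGF-beta at 500 pg/mL final, and were incubated 18 hours at 37 degrees C. Viability was read by CellTiter-Glo luminescence. Media-only wells were set as complete cell-killing and DMSO as no toxicity.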
HT1080 IDH1KD tx – HT-1080 IDH1 knockdown cell toxicity (counter line) | Potency, µM (top dose mostly 46.1 µM), actives largely listed as cytotoxic | AID 686971 | HT-1080 IDH1 knockdown viability, ATP luminescence, 48 h | hit rate 2% among 360,000
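% activity derives from luminescence (CellTiter-Glo), normalised to DMSO and no-cell wells. HT-1080-IDH1KD cells, 750/well, had 48 h compound exposure at 37 °C.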
TGFb SMAD3 inh – blocks TGF-b signaling; HepG2 CAGA-GFP TGF-b/SMAD3 reporter, GFP fluorescence, 18 h; TGF-beta stimulated, 500 pg/mL final; Potency, µM (highest dose often 46.1 µM), usual class: inhibitors; hit rate 1.2% among 410,000; also: nearly all actives have a fitted effect of over 65% in size
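Inhibition was scored as loss of TGF-beta-induced (500 pg/mL final, 18 hours, 37 degrees C) GFP in HEPG2 cells carrying a CAGA-GFP reporter, in DMEM with 1% FBS. Well GFP was summed per cell; Activity was normalised to unstimulated and stimulated DMSO wells, then concentration-response fitting.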
ATXN viability – viability counter-screen for ATXN expression inhibitors; S2 cells (HEK-293 line with an ATXN2-luciferase reporter) viability, CellTiter-Fluor protease fluorescence, 24 h; hit rate 0.49% among 400,000; Potency, µM (doses to about 56.7 µM), usual class: cytotoxic; also: nearly all actives have a fitted effect of over 40% in size
HT1080-NT tox – kills 2HG-producing HT-1080-NT fibrosarcoma cells | Potency, µM (top dose mostly 46.1 µM), usual class: cytotoxic | HT-1080-NT fibrosarcoma viability, CellTiter-Glo ATP luminescence, 48 h | hit rate 1.6% among 360,000;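 also: NT is the 2HG producing partner of a matched IDH1 knockdown line; nearly all actives have a fitted effect of over 55% in size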
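750 cells/well, RPMI + 5% FBS; 2 h settle, compound pin-transfer, 48 h at 37 degrees C. CellTiter-Glo 10 min RT, luminescence. Normalized to DMSO and media-only wells.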
ATXN2 expr inh – reduces ATXN2 reporter expression in HEK-293 cells. Potency, µM (top dose mostly 57 µM), most hits filed as inhibitors. HEK-293 ATXN2-luciferase reporter, luminescence, 24 h. hit rate 0.72% among 360,000; also: nearly all actives have a fitted effect of over 55% in size
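ATXN2-luciferase reporter cells (luciferase flanked by upstream and downstream ATXN2 gene portions) were treated 24 h at 37 °C with compounds at up to 57 uM. SteadyGlo luminescence gave expression; GF-AFC fluorescence gave viability.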
Numbers stand for hits; n = inactive; u = inconclusive; x = no result given; ! = a repeat was not active. Calls follow the shape of the dose curve; as a rule, active = well fitted curve in the direction sought with a large enough effect; inconclusive = small, poorly fitted or top-dose-only effect, or another doubt; inactive = no such curve, though single readings can be large; an effect the other way counts as inactive or inconclusive.

SMILES | HepG2 viability | HT1080 IDH1KD tx | TGFb SMAD3 inh | ATXN viability | HT1080-NT tox | ATXN2 expr inh
OC(CN1CCCCC1)Cn1c2ccc(Cl)cc2c2cc(Cl)ccc21 (stereo not given) | n | u | u | u | 20.6µM | u
Cc1ccc(CNC(=O)c2ccc(CSCc3ccc(C)cc3)o2)cc1 | n | x | u | x | x | x
COc1ccc(CN2CCCC(CNC(=O)c3ccc(F)cc3)C2)c(C)c1C (stereo not given) | 7.9µM | n | n | n | n | x
Cc1ccccc1-c1nnc(C2CCN(S(=O)(=O)c3ccc(Cl)cc3)CC2)o1 | n | x | n | 3.5µM | x | u
COc1ccc(C(=O)Nc2cccc(-c3cn4ccsc4n3)c2)cc1OC | n | x | n | x | x | x
CCOC1=C2[C@H](c3ccccc3)N(S(=O)(=O)c3ccc(C)cc3)C(C(C)(C)C)[C@H]2C(C#N)(C#N)C(C#N)(C#N)C1 (stereo not given in full) | 15.8µM | u | 10µM | 17.8µM | u | 25.1µM
CC(=O)N1CCc2c(sc3c2c(=O)n(CCc2ccccc2)c(=O)n3Cc2cccc(C)c2)C1 | n | x | n | n | x | n
O=c1c2c(nc3c(-c4ccc(Cl)cc4)c[nH]n13)CCC2 | n | u | u | u | n | 12.6µM
CCC(=O)N1CCc2cc(CNS(=O)(=O)c3ccc(C(C)C)cc3)ccc21 | n | x | u | u | x | n
CN(C)Cc1csc(NC(=O)Nc2cccc(C(F)(F)F)c2)n1 | n | u | n | n | u | n
Cc1cnn(C(=O)c2cc(-c3ccccc3)nc3ccccc23)c1 | 10µM | n | u | n | n | n
O=C(N/N=C/C=C/c1ccccc1[N+](=O)[O-])c1ccncc1 | n | n | n | n | n | n
COc1ccccc1Cc1c(C2CCCCC2)nc2ccc(C)cn12 | n | u | 16µM | x | 13µM | u
COc1ccccc1OCCCCN1CCN(C(c2ccccc2)c2ccccc2)CC1 | n | 18µM | u | u | u | n
COc1cccc(CN2C(=O)C(C)Oc3ccccc32)c1 (stereo not given) | n | n | n | u | n | n
COc1ccc(/C=C/c2nc3ccccc3n2Cc2ccccc2OC)cc1 | n | 16µM | n | n | 16µM | n
Cc1nn(C(C)C)c(C)c1CN1CCC(C(=O)Nc2cccc(-c3cccc(F)c3)c2)CC1 | 11.2µM | 20.6µM | u | n | 14.6µM | n
Fc1ccccc1C1c2cccn2CCN1C(=S)Nc1ccc(Br)cc1 (stereo not given) | n | u | 22.4µM | n | n | u
COc1ccc(/C=C\C(=O)O[C@@H]2C(O)C(O[C@@H]3OC(C)[C@H](O[C@@H]4OCC(O[C@H]5O[C@H](CO)[C@@H](O)C(O)C5O)C(O)C4O)C(O)C3O)[C@H](OC(=O)[C@]34CCC(C)(C)C[C@@H]3C3=CCC5[C@@]6(C)CC(O)C(O[C@@H]7OC(CO)C(O)[C@H](O)[C@H]7O)[C@@](C)(C(=O)O)C6CC[C@@]5(C)[C@]3(CO)CC4)O[C@H]2C)cc1 (stereo not given in full) | n | 21µM | u | 11µM | u | 7.1µM
CC(C)c1ccc(NC(=O)CSc2nc(=O)n(Cc3cccnc3)c3c2CCC3)cc1 | n | x | 11µM | n | x | n
Cc1ccc2c(c1)c1nc3ccccc3nc1n2CCN1CCOCC1 | n | n | n | n | n | n
COc1ccc(C[C@H]2CN3C(=NC[C@@H]3C(C)C)N2CCNC(=O)CCC2CCCCC2)cc1 | n | n | n | u | n | n
O=C(CSc1ccncc1)NCC1Cc2cccc(-c3cncnc3)c2O1 (stereo not given) | x | x | x | n | x | x
CC(=O)Nc1ccc(S(=O)(=O)NCc2cccn2Cc2cccc(C)c2)cc1 | n | x | u | n | x | n
Cc1cc(NS(=O)(=O)c2ccc3nc(-c4ccccc4)[nH]c3c2)ccc1Br | n | x | u | u | x | u
SMILES | HepG2 viability | HT1080 IDH1KD tx | TGFb SMAD3 inh | ATXN viability | HT1080-NT tox | ATXN2 expr inh
O=C(Nc1cccc(Cl)c1)OCCOc1ccccc1 | n | n | u | u | n | x
N=c1n(CCN2CCCCC2)c2ccccc2n1CC(O)COc1ccccc1 (stereo not given) | n | u | 11.2µM! | 25.1µM! | 14.6µM | u
CNC(=O)c1cccc(-c2ccc3c(N4CCOC[C@H]4C)nc(N4CCOC[C@H]4C)nc3n2)c1 | x | x | x | x | x | n
Cc1nc2c3cc(Cl)ccc3n(CCN3CCOCC3)c2s1 | n | 20.6µM | n | n | 23.1µM | n
COc1cc(-c2nc3ccc4ccccc4c3c3c2CCC3)cc(OC)c1O | n | u | 11µM | u | u | u
O=C(CN1CCN(c2ccc(Cl)cc2)CC1)Nc1ccc(Cl)c(C(F)(F)F)c1 | n | x | 10µM | u | x | u
CN(C)CCNC(=O)c1ccc(Sc2ccc(Br)cc2)c([N+](=O)[O-])c1 | n | 18µM | n | n | 23µM | n
COc1cc(NC(=O)CCn2c(-c3ccccc3)cc(C(C)=O)c2C)cc(OC)c1 | n | x | n | x | x | x
COc1ccc(C(=O)/C=C/c2cn(CC(O)CN3CCc4ccccc43)c3ccccc23)cc1 (stereo not given) | n | x | n | x | x | n
COc1cc(C2CC(c3cccs3)=NN2C(=O)CCl)ccc1OC(F)F (stereo not given) | 6.31µM | 2.59µM | 6.31µM | x | 1.64µM | u
Cc1ccc(S(=O)(=O)N(C)C)cc1NC(=S)NC(C)CCC(C)C (stereo not given) | n | n | n | n | n | n
N#Cc1ccc(-c2cccs2)nc1SCC(=O)Nc1cccc(C(F)(F)F)c1 | 11.2µM | x | u | n | x | n
CCOC(=O)C1=C(C)c2ccccc2N(C(=O)OC)C1(C)C(=O)OCC (stereo not given) | n | n | 12.6µM | x | n | u
CCc1ccc(S(=O)(=O)c2nnn3c2nc(NC2CCCCCC2)c2sccc23)cc1 | n | x | n | x | x | x
C[C@@H]1CC[C@]2(C(=O)O[C@@H]3O[C@H](CO)[C@@H](O)[C@H](O)[C@H]3O)CC[C@]3(C)C(=CCC4[C@@]5(C)CC[C@H](O[C@@H]6OC[C@H](O)[C@H](O[C@@H]7O[C@H](CO)[C@@H](O)[C@H](O)[C@H]7O)[C@H]6O)C(C)(C)C5CC[C@]43C)C2[C@]1(C)O (stereo not given in full) | n | n | n | n | n | n
Cc1cc(C)c(S(=O)(=O)Nc2ccc3oc4c(c3c2)CCCC4)cc1C | n | x | u | n | x | n
Cc1c(Cl)ccc2sc(N3CCN(C(=O)C(C)C)CC3)nc12 | n | x | u | u | x | u
CCC/C(=C1/c2ccccc2C(=O)N1c1ccccc1)c1cnc(OC)nc1 | n | n | 12.6µM | n | n | n
CCOc1ccc2nc(NS(=O)(=O)Cc3ccccc3)sc2c1 | n | 6.5µM | n | n | 5.8µM | n
COc1ccc(CCNC(=O)COc2ccc(S(=O)(=O)NC3CCCCC3)cc2Cl)cc1 | n | u | 14µM | x | u | u
CC[C@@]1(C(=O)OC)N[C@H](CN(C)C(=O)c2ccc(C(C)(C)C)cc2)[C@@H]2C(=O)N(Cc3ccccc3)C(=O)[C@@H]21 | n | n | n | n | n | n
CN1CCN(C(=O)CCN2C(=O)/C(=C/c3cccc(Br)c3)SC2=S)CC1 | n | u | 17.8µM | u | 14.6µM | n
COc1cc2c(cc1OC)C(COc1ccc3c(C)cc(=O)oc3c1)N(C(=O)c1ccc(C)cc1)CC2 (stereo not given) | n | x | n | u | x | n
COc1cc(=O)n2c(c1C(=O)N(C)Cc1nccs1)CCN(Cc1c(F)ccc(F)c1F)CC2 | x | x | x | n | x | x
OC1CCN(Cc2ccc3c(c2)CN(Cc2ccc(Oc4ncccn4)cc2)CCO3)CC1 | x | x | x | n | x | x

Screening data as filed in PubChem BioAssay.
